Measured values published in PubChem BioAssay (NCI).
Compounds without any hit were thinned out: in the full panel of roughly 79,000, 15% have a hit. Active and inactive are the calls of the source. Rule as the data show it: active = growth inhibition above about 70%; inactive = the rest.

Key:
[1] = NCI Yeast Anticancer Drug Screen. Data for the rad14 strain (AID 159);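 also: 0% = growth of vehicle-treated control cultures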; details: S. cerevisiae rad14 strain growth inhibition, stronger effect = higher value
Method in brief: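 Readout: yeast growth inhibition, referenced to vehicle-only cultures. Strain bears a defined alteration in DNA damage repair.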

[2] = NCI Yeast Anticancer Drug Screen. Data for the sgs1 mgt1 strain (AID 161);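 also: 0% = growth of cultures given vehicle only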; details: S. cerevisiae sgs1 mgt1 strain, stronger effect = higher value
Method in brief: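 Read-out: growth inhibition vs vehicle controls. Cells: mutant yeast strain deficient in DNA damage repair.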

[3] = NCI Yeast Anticancer Drug Screen. Data for the CLN2oe strain (AID 163);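 also: 0% = growth of vehicle-only control cultures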; details: S. cerevisiae CLN2oe strain, stronger effect = higher value
Method in brief: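 Strain altered in cell-cycle control, incubated with compound; growth compared to solvent-treated controls.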

[4] = NCI Yeast Anticancer Drug Screen. Data for the cln2 rad14 strain (AID 165);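 also: 0% = growth equal to vehicle treated cultures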; details: S. cerevisiae cln2 rad14 strain, stronger effect = higher value
Method in brief: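 The screen exposed genetically defined yeast (cln2 rad14) to test compounds and scored growth inhibition relative to vehicle-treated controls.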

[5] = NCI Yeast Anticancer Drug Screen. Data for the bub3 strain (AID 167); details: S. cerevisiae bub3 mutant strain, stronger effect = higher value
Method in brief: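 Part of a panel of yeast mutants defective in DNA damage repair or cell cycle regulation. Each strain is grown with compound, and inhibition is calculated relative to solvent-treated cultures.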

[6] = NCI Yeast Anticancer Drug Screen. Data for the wt2 strain (AID 169);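 also: 0% = growth of vehicle-treated yeast cultures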; details: S. cerevisiae wt2 strain growth inhibition, stronger effect = higher value
Method in brief: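 Steps: yeast strain treated with compound; growth recorded; inhibition calculated relative to cultures given vehicle alone.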

[7] = NCI Yeast Anticancer Drug Screen. Data for the mlh1 strain (AID 171);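 also: 0% = growth of vehicle-treated control cultures of the same strain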; details: S. cerevisiae mlh1 strain growth inhibition, stronger effect = higher value
Method in brief: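 Yeast screen: mutant strain plus compound, growth scored against vehicle control wells.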

[8] = NCI Yeast Anticancer Drug Screen. Data for the sgs1 strain (AID 173);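 also: 0% = growth of vehicle-only control cultures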; details: S. cerevisiae sgs1 mutant, stronger effect = higher value
Method in brief: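 Inhibition of yeast growth served as the measure. The mutant strain was treated with each compound, and growth was normalised to cultures receiving vehicle alone.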

[9] = NCI Yeast Anticancer Drug Screen. Data for the mlh1 rad18 strain (AID 175); details: S. cerevisiae mlh1 rad18 strain growth inhibition, stronger effect = higher value
Method in brief: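 Compound-treated yeast growth, normalised to vehicle controls. Strain bears defined DNA repair mutations.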

[10] = NCI Yeast Anticancer Drug Screen. Data for the rad18 strain (AID 177); details: S. cerevisiae rad18 mutant growth inhibition, stronger effect = higher value
Method in brief: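 Inhibition values reflect reduced yeast growth compared with vehicle-treated controls, using a strain engineered with a DNA damage repair defect.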

[11] = NCI Yeast Anticancer Drug Screen. Data for the wt1 strain (AID 149);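 also: 0% = growth of vehicle-treated wt1 cultures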; details: S. cerevisiae wt1 strain (SPY 50644) growth inhibition, stronger effect = higher value
Method in brief: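 The wt1 strain was treated with compounds, and growth was compared with vehicle-treated cultures to give inhibition.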

[12] = NCI Yeast Anticancer Drug Screen. Data for the rad50 strain (AID 155);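 also: 0% = growth of vehicle-only cultures of the same strain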; details: S. cerevisiae rad50 strain growth inhibition, stronger effect = higher value
Method in brief: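 Cells are treated with compound, grown, and their growth is then scored against vehicle-only cultures of the same repair-deficient yeast strain.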

[13] = NCI Yeast Anticancer Drug Screen. Data for the mec2-1 strain (AID 157); details: S. cerevisiae mec2-1 strain, stronger effect = higher value
Method in brief: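 Cells of the genetically defined mec2-1 yeast strain are incubated with test compound. Inhibition of growth is calculated against vehicle-treated controls.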

[14] = NCI Yeast Anticancer Drug Screen. Data for the mgt1 strain (AID 153); details: S. cerevisiae mgt1 mutant growth inhibition, stronger effect = higher value
Method in brief: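 Read-out: yeast growth inhibition vs vehicle control. Strain mgt1, drawn from a panel altered in DNA damage repair or cell cycle control.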

[15] = at 5.0 µM (retest, dose inferred, filed as 0.5)
[16] = at 50.0 µM (retest, dose inferred, filed as 5.0)

Measured: growth inhibition

O=C(NNC(=O)OCC(Cl)(Cl)Cl)OCC(Cl)(Cl)Cl
active: [2]; [16] 96% | [2]; at 50.0 µM 90.3% | [6]; at 33.0 µM 89% | [6]; at 100.0 µM 96% | [7]; at 33.0 µM 88% | [7]; at 100.0 µM 96% | [8]; at 33.0 µM 92% | [8]; at 100.0 µM 97%
inactive: [1]; at 100.0 µM 26% | [2]; [15] 0% | [3]; at 1.2 µM -1% | [3]; at 3.7 µM -5% | [3]; at 11.0 µM -2% | [3]; at 33.0 µM 9% | [3]; at 100.0 µM 38% | [4]; [15] 4% | [4]; [16] 11% | [4]; at 50.0 µM -12.9% | [5]; at 1.2 µM -3% | [5]; at 3.7 µM -8% | [5]; [15] -5% | [5]; at 11.0 µM -6% | [5]; at 33.0 µM -4% | [5]; [16] 7% | [5]; at 50.0 µM 6.9% | [5]; at 100.0 µM 20% | [6]; at 1.2 µM -2% | [6]; at 3.7 µM -4% | [6]; at 11.0 µM 29% | [7]; at 1.2 µM -1% | [7]; at 3.7 µM -2% | [7]; at 11.0 µM 20% | [8]; at 1.2 µM -3% | [8]; at 3.7 µM -1% | [8]; at 11.0 µM 42% | [9]; [15] -1% | [9]; [16] 3% | [9]; at 50.0 µM 0.3% | [10]; at 1.2 µM -1% | [10]; at 3.7 µM 0% | [10]; at 11.0 µM 3% | [10]; at 33.0 µM 13% | [10]; at 100.0 µM 53%

C=CC[N+]12CN3CN(CN(C3)C1)C2
inactive: [11]; at 1.2 µM -10% | [11]; at 3.7 µM -28% | [11]; at 11.0 µM -21% | [11]; at 33.0 µM -23% | [11]; at 100.0 µM 41% | [12]; at 1.2 µM 8% | [12]; at 3.7 µM -1% | [12]; [15] 38% | [12]; at 11.0 µM -21% | [12]; at 33.0 µM -3% | [12]; [16] 65% | [12]; at 50.0 µM 29.8% | [12]; at 100.0 µM 32% | [13]; at 1.2 µM -12% | [13]; at 3.7 µM -24% | [13]; [15] 43% | [13]; at 11.0 µM -31% | [13]; at 33.0 µM 45% | [13]; at 50.0 µM 20.6% | [1]; at 1.2 µM -35% | [1]; at 3.7 µM -34% | [1]; at 11.0 µM -31% | [1]; at 33.0 µM -16% | [1]; at 100.0 µM 31% | [2]; [15] -2% | [2]; at 50.0 µM 59.8% | [3]; at 1.2 µM -24% | [3]; at 3.7 µM -32% | [3]; at 11.0 µM -17% | [3]; at 33.0 µM -9% | [4]; [15] 67% | [4]; at 50.0 µM 7.55% | [5]; at 1.2 µM -1% | [5]; at 3.7 µM 12% | [5]; [15] 20% | [5]; at 11.0 µM 12% | [5]; at 50.0 µM 2.1% | [6]; at 1.2 µM -49% | [6]; at 3.7 µM -52% | [6]; at 11.0 µM -52% | [6]; at 33.0 µM -28% | [6]; at 100.0 µM 23% | [7]; at 1.2 µM -25% | [7]; at 3.7 µM -22% | [7]; at 11.0 µM -23% | [7]; at 33.0 µM 13% | [8]; at 1.2 µM -20% | [8]; at 3.7 µM -17% | [8]; at 11.0 µM -21% | [8]; at 33.0 µM -4% | [8]; at 100.0 µM 43% | [9]; [15] 38% | [9]; [16] 52% | [9]; at 50.0 µM 10.2% | [10]; at 1.2 µM 18% | [10]; at 3.7 µM 19% | [10]; at 11.0 µM -13% | [10]; at 33.0 µM 13% | [10]; at 100.0 µM 12%
active: [13]; [16] 70% | [13]; at 100.0 µM 98% | [2]; [16] 98% | [3]; at 100.0 µM 70% | [4]; [16] 96% | [5]; at 33.0 µM 75% | [5]; [16] 97% | [5]; at 100.0 µM 94% | [7]; at 100.0 µM 74%

COC1OC(COC(C)=O)C(OC(C)=O)C(OC(C)=O)[C]1(OC(C)=O)[Hg][O]C(C)=O (centres undefined)
active: [12]; [15] 99% | [12]; [16] 99% | [12]; at 50.0 µM 99.3% | [13]; [15] 100% | [13]; [16] 100% | [13]; at 50.0 µM 98.5% | [2]; [15] 99% | [2]; [16] 99% | [2]; at 50.0 µM 99.7% | [4]; [15] 99% | [4]; [16] 98% | [4]; at 50.0 µM 99.4% | [5]; [15] 99% | [5]; [16] 99% | [5]; at 50.0 µM 97.8%

COC(=O)C(F)C(Br)C(=O)OC (centres undefined)
active: [11]; at 3.7 µM 74% | [11]; at 11.0 µM 97% | [11]; at 33.0 µM 98% | [11]; at 100.0 µM 99% | [14]; at 3.7 µM 82% | [14]; at 11.0 µM 98% | [14]; at 33.0 µM 99% | [14]; at 100.0 µM 99% | [12]; [15] 88% | [12]; at 11.0 µM 96% | [12]; at 33.0 µM 98% | [12]; [16] 99% | [12]; at 50.0 µM 90.8% | [12]; at 100.0 µM 98% | [13]; at 3.7 µM 73% | [13]; [15] 93% | [13]; at 11.0 µM 95% | [13]; at 33.0 µM 98% | [13]; [16] 100% | [13]; at 50.0 µM 93% | [13]; at 100.0 µM 99% | [2]; at 50.0 µM 92.5% | [3]; at 3.7 µM 91% | [3]; at 11.0 µM 97% | [3]; at 33.0 µM 98% | [3]; at 100.0 µM 100% | [4]; at 50.0 µM 84.2% | [5]; at 3.7 µM 94% | [5]; at 11.0 µM 98% | [5]; at 33.0 µM 99% | [5]; at 50.0 µM 91.4% | [5]; at 100.0 µM 97% | [6]; at 3.7 µM 95% | [6]; at 11.0 µM 98% | [6]; at 33.0 µM 99% | [6]; at 100.0 µM 100% | [7]; at 3.7 µM 96% | [7]; at 11.0 µM 98% | [7]; at 33.0 µM 99% | [7]; at 100.0 µM 99% | [8]; at 3.7 µM 95% | [8]; at 11.0 µM 98% | [8]; at 33.0 µM 99% | [8]; at 100.0 µM 99% | [9]; [15] 94% | [9]; [16] 98% | [9]; at 50.0 µM 90% | [10]; at 3.7 µM 88% | [10]; at 11.0 µM 98% | [10]; at 33.0 µM 92% | [10]; at 100.0 µM 98%
inactive: [11]; at 1.2 µM -3% | [14]; at 1.2 µM 16% | [12]; at 1.2 µM -5% | [12]; at 3.7 µM 60% | [13]; at 1.2 µM 20% | [2]; [15] 8% | [2]; [16] 12% | [3]; at 1.2 µM 43% | [4]; [15] 5% | [4]; [16] -42% | [5]; at 1.2 µM 64% | [5]; [15] 11% | [5]; [16] -21% | [6]; at 1.2 µM 55% | [7]; at 1.2 µM 66% | [8]; at 1.2 µM 48% | [10]; at 1.2 µM 29%
